Here are results for 40 compounds from PubChem BioAssay (NCATS).

Inconclusive results are not listed. A call without a number means that no potency is given here. Activity calls are given as the source filed them. The call rests on the fitted dose curve; tested in HEK293 reporter line.
Potency means the concentration at half of the fitted maximal effect.

One assay is described as follows: qHTS for Inhibitors of the Functional Ribonucleoprotein Complex (vRNP) of Lassa (LASV) Arenavirus: LASV Primary Screen - GLuc reporter signal (AID 1347082). Further: nearly all actives have a fitted effect of over 60% in size. To be noted: LASV minigenome vRNP, Gaussia luciferase reporter; series mostly up to 57.5 µM.
As to `C/C=C(\C)C(=O)O[C@H](c1cc2ccc(=O)oc2cc1OC)[C@@H](O)C(C)(C)O`, the Potency result is “inactive”.
For `S=C(NCc1ccccc1)NCc1ccccc1`, the Potency entry was “inactive”.
As to `CC12CCC(=O)C=C1C(O)CC1C2CCC2(C)C1CCC2(O)C(=O)CO` (stereo not given), the Potency entry is “inactive”.
The same measure, in the same setting: the entry for `CC1(C)C(CO)=CC(=O)C2=C1SCC(=O)N2` is “inactive”; for `COc1ccc(C(=O)OCCc2ccc(O)cc2)cc1` it is “inactive”; for `CCCC(C)C(O)CC` (stereo not given) it is “inactive”.
On the same count and under the same terms, the entry for `C/C=C1\CN2[C@H]3C[C@@]45c6ccccc6N(C)[C@H]4[C@@H]2CC1C3[C@H]5O` (stereo not given in full) is “inactive”; for `CC1(C)CCC[C@@]2(C)[C@@H]1CC[C@@]1(C)OC(=O)C[C@H]21` it is “inactive”; for `COc1ccc(-c2coc3cc(OC)cc(O)c3c2=O)cc1` it is “inactive”.
Consider `CN(CC=CC#CC(C)(C)C)Cc1cccc2ccccc12`, for which the Potency result is “inactive”.
Consider `CC(C)=CCC/C(C)=C/COc1c2occc2cc2ccc(=O)oc12`, for which the Potency result was “inactive”.
With `C=CC(C)(CCC=C(C)C)OC(=O)c1ccccc1` (stereo not given), the Potency entry was “inactive”.
On to `O=c1c2ccccc2nc2n1CCC2`, for which the Potency entry is “inactive”.
Consider `CC(C)(C)[C@]1(O)CCN2C[C@H]3c4ccccc4CCc4cccc(c43)[C@@H]2C1`, for which the Potency entry is “inactive”.
With `C=C1[C@@H]2C[C@]3(C(CC2=O)[C@]24C5C[C@H]3[C@H]2N(CC)C[C@]5(C)CC[C@@H]4O)[C@@H]1O` (stereo not given in full), the Potency entry is “inactive”.
Still for that read-out and setting: the entry for `CC1(C)C[C@H](O)[C@@]23C[C@@H](OC2=O)[C@]2(C)C(=CCC4[C@@]5(C)CC[C@H](O)C(C)(C)C5CC[C@]42C)[C@@H]3C1` (stereo not given in full) is “inactive”; for `Cc1c(O)cccc1C(=O)N[C@@H](CSc1ccccc1)[C@H](O)CN1C[C@H]2CCCC[C@@H]2C[C@@H]1C(=O)NC(C)(C)C` it is “inactive”.
`COC(=O)C=CC(=O)OC`: the Potency was 6.11 µM (active).
Turning to `CCCCCCCCCCC(C)=O`, the Potency result is “inactive”.
Regarding `O=c1c(O)c(-c2cc(O)c(O)c(O)c2)oc2cc(O)ccc12`, the Potency entry was “inactive”.
`CCCCc1nc2ccccc2[nH]1`: the Potency entry is “inactive”.
On to `COc1cc(-c2cc(=O)c3c(O)cc(O)cc3o2)ccc1O`, for which the Potency result is “inactive”.
For `CC(C)CNC(=O)/C=C/C=C/c1ccc2c(c1)OCO2`, the Potency result was “inactive”.
As to `CC(=O)O[C@H](COc1c2ccoc2cc2oc(=O)ccc12)C(C)(C)O`, the Potency entry was “inactive”.
For the compound `CCOC(=O)c1ccccc1`, the Potency result is “inactive”.
Still for that read-out and setting: the entry for `SC1CCCC1` is “inactive”; for `C=Cc1cc(OC)c2c(c1)c(=O)oc1c2cc(OC)c2c(O)ccc(C3OC(C)C(O)C(C)(O)C3O)c21` (stereo not given) it is “inactive”.
With `CC1(C)C=C2[C@H]3CC[C@@H]4[C@@]5(C)CCC(=O)C(C)(C)[C@@H]5CC[C@@]4(C)[C@]3(C)CC[C@@]2(C(=O)O)CC1`, the Potency result is “inactive”.
As for `CC(=O)c1ccc(-c2cccs2)s1`, the Potency result was “inactive”.
On the same count and under the same terms, the same measure for `Cc1c(O)c(C)c2c(c1O)C(=O)C[C@@H](c1ccccc1)O2`: “inactive”.
On to `Nc1nc2c(ncn2[C@@H]2O[C@H](COP(=O)(O)OP(=O)(O)O)[C@@H](O)[C@H]2O)c(=O)[nH]1`, for which the Potency entry was “inactive”.
As to `C=C1C(=O)O[C@H]2C[C@]3(C)C([C@@H](OC(=O)/C(C)=C/C)[C@H]12)[C@](C)(O)CC[C@H]3O` (stereo not given in full), the Potency result is “inactive”.
For `COc1cc(OC)c2c(-c3ccccc3)cc(=O)oc2c1`, the Potency entry was “inactive”.
Turning to `O=C1CCC[C@H]2[C@@H]3CCCN4CCC[C@H](CN12)[C@H]34`, the Potency result was “inactive”.
In the case of `O=c1c2c(O)cc(O)cc2oc2c(O)ccc(O[C@H]3O[C@@H](CO)[C@H](O)[C@@H](O)[C@@H]3O)c12`, the Potency entry was “inactive”.
Turning to `CC1OC(OC2C(CO)OC(OCC3OC(OC(=O)[C@@]45CCC(C)(C)C[C@@H]4C4=CC[C@@H]6[C@@]7(C)CCC(OC8OCC(O)C(O)C8OC8OC(C)C(O)C(O)C8O)[C@@](C)(CO)C7CC[C@@]6(C)[C@]4(C)CC5)C(O)C(O)C3O)C(O)C2O)C(O)C(O)C1O` (stereo not given in full), the Potency entry is “inactive”.
With `COc1cc(CCc2cc(NC(=O)c3ccc(N4C[C@@H](C)N[C@@H](C)C4)cc3)n[nH]2)cc(OC)c1`, the Potency entry was “inactive”.
In the case of `CC(C)(O)CC[C@H](OC(=O)c1ccccc1)[C@](C)(O)[C@H]1CC[C@@]2(O)C3=CC(=O)[C@@H]4C[C@@H](O)[C@H](O)C[C@]4(C)C3CC[C@]12C` (stereo not given in full), the Potency entry was “inactive”.
On the same count and under the same terms, the entry for `CCC(=O)OCCC(C)CCC=C(C)C` (stereo not given) is “inactive”; for `Nc1ccn([C@@H]2O[C@H](CO)[C@@H](OP(=O)(O)O)[C@H]2O)c(=O)n1` it is “inactive”.

Another assay is described as follows: qHTS for Inhibitors of the Functional Ribonucleoprotein Complex (vRNP) of Lassa (LASV) Arenavirus: Viability assay - alamar blue signal for LASV Primary Screen (AID 1347083). Further: nearly all actives have a fitted effect of over 80% in size. The settings on record: cell viability, alamar blue fluorescence (LASV minigenome counter-screen); series mostly up to 57.5 µM. On the technique in general: Quantitative high-throughput screening tests each substance at several concentrations.
With `C/C=C(\C)C(=O)O[C@H](c1cc2ccc(=O)oc2cc1OC)[C@@H](O)C(C)(C)O`, the Potency entry is “inactive”.
Regarding `S=C(NCc1ccccc1)NCc1ccccc1`, the Potency result is “inactive”.
Turning to `CC12CCC(=O)C=C1C(O)CC1C2CCC2(C)C1CCC2(O)C(=O)CO` (stereo not given), the Potency entry was “inactive”.
As to `CC1(C)C(CO)=CC(=O)C2=C1SCC(=O)N2`, the Potency result was “inactive”.
On the same count and under the same terms, the same measure for `COc1ccc(C(=O)OCCc2ccc(O)cc2)cc1`: “inactive”; for `CCCC(C)C(O)CC` (stereo not given): “inactive”.
Consider `C/C=C1\CN2[C@H]3C[C@@]45c6ccccc6N(C)[C@H]4[C@@H]2CC1C3[C@H]5O` (stereo not given in full), for which the Potency entry was “inactive”.
Consider `CC1(C)CCC[C@@]2(C)[C@@H]1CC[C@@]1(C)OC(=O)C[C@H]21`, for which the Potency result is “inactive”.
Turning to `COc1ccc(-c2coc3cc(OC)cc(O)c3c2=O)cc1`, the Potency result is “inactive”.
Take `CN(CC=CC#CC(C)(C)C)Cc1cccc2ccccc12`: the Potency result is “inactive”.
`CC(C)=CCC/C(C)=C/COc1c2occc2cc2ccc(=O)oc12`: the Potency entry is “inactive”.
Same read-out and setting: the same measure for `C=CC(C)(CCC=C(C)C)OC(=O)c1ccccc1` (stereo not given): “inactive”; for `O=c1c2ccccc2nc2n1CCC2`: “inactive”; for `CC(C)(C)[C@]1(O)CCN2C[C@H]3c4ccccc4CCc4cccc(c43)[C@@H]2C1`: “inactive”.
Same read-out and setting: the same measure for `C=C1[C@@H]2C[C@]3(C(CC2=O)[C@]24C5C[C@H]3[C@H]2N(CC)C[C@]5(C)CC[C@@H]4O)[C@@H]1O` (stereo not given in full): “inactive”.
The same measure, in the same setting: the same measure for `CC1(C)C[C@H](O)[C@@]23C[C@@H](OC2=O)[C@]2(C)C(=CCC4[C@@]5(C)CC[C@H](O)C(C)(C)C5CC[C@]42C)[C@@H]3C1` (stereo not given in full): “inactive”; for `Cc1c(O)cccc1C(=O)N[C@@H](CSc1ccccc1)[C@H](O)CN1C[C@H]2CCCC[C@@H]2C[C@@H]1C(=O)NC(C)(C)C`: “inactive”.
Consider `COC(=O)C=CC(=O)OC`, for which the Potency is 4.85 µM (active).
For `CCCCCCCCCCC(C)=O`, the Potency entry was “inactive”.
As for `O=c1c(O)c(-c2cc(O)c(O)c(O)c2)oc2cc(O)ccc12`, the Potency entry was “inactive”.
As for `CCCCc1nc2ccccc2[nH]1`, the Potency result was “inactive”.
On the same count and under the same terms, the entry for `COc1cc(-c2cc(=O)c3c(O)cc(O)cc3o2)ccc1O` is “inactive”; for `CC(C)CNC(=O)/C=C/C=C/c1ccc2c(c1)OCO2` it is “inactive”.
On to `CC(=O)O[C@H](COc1c2ccoc2cc2oc(=O)ccc12)C(C)(C)O`, for which the Potency entry was “inactive”.
Turning to `CCOC(=O)c1ccccc1`, the Potency result is “inactive”.
In the case of `SC1CCCC1`, the Potency entry is “inactive”.
Regarding `C=Cc1cc(OC)c2c(c1)c(=O)oc1c2cc(OC)c2c(O)ccc(C3OC(C)C(O)C(C)(O)C3O)c21` (stereo not given), the Potency entry was “inactive”.
For the compound `CC1(C)C=C2[C@H]3CC[C@@H]4[C@@]5(C)CCC(=O)C(C)(C)[C@@H]5CC[C@@]4(C)[C@]3(C)CC[C@@]2(C(=O)O)CC1`, the Potency result is “inactive”.
`CC(=O)c1ccc(-c2cccs2)s1`: the Potency entry is “inactive”.
Still for that read-out and setting: the entry for `Cc1c(O)c(C)c2c(c1O)C(=O)C[C@@H](c1ccccc1)O2` is “inactive”.
Turning to `Nc1nc2c(ncn2[C@@H]2O[C@H](COP(=O)(O)OP(=O)(O)O)[C@@H](O)[C@H]2O)c(=O)[nH]1`, the Potency result was “inactive”.
On to `C=C1C(=O)O[C@H]2C[C@]3(C)C([C@@H](OC(=O)/C(C)=C/C)[C@H]12)[C@](C)(O)CC[C@H]3O` (stereo not given in full), for which the Potency entry is “inactive”.
Take `COc1cc(OC)c2c(-c3ccccc3)cc(=O)oc2c1`: the Potency result was “inactive”.
Regarding `O=C1CCC[C@H]2[C@@H]3CCCN4CCC[C@H](CN12)[C@H]34`, the Potency entry is “inactive”.
In the case of `O=c1c2c(O)cc(O)cc2oc2c(O)ccc(O[C@H]3O[C@@H](CO)[C@H](O)[C@@H](O)[C@@H]3O)c12`, the Potency entry is “inactive”.
As to `CC1OC(OC2C(CO)OC(OCC3OC(OC(=O)[C@@]45CCC(C)(C)C[C@@H]4C4=CC[C@@H]6[C@@]7(C)CCC(OC8OCC(O)C(O)C8OC8OC(C)C(O)C(O)C8O)[C@@](C)(CO)C7CC[C@@]6(C)[C@]4(C)CC5)C(O)C(O)C3O)C(O)C2O)C(O)C(O)C1O` (stereo not given in full), the Potency entry was “inactive”.
In the case of `COc1cc(CCc2cc(NC(=O)c3ccc(N4C[C@@H](C)N[C@@H](C)C4)cc3)n[nH]2)cc(OC)c1`, the Potency is 34.3 µM (active).
Still for that read-out and setting: the same measure for `CC(C)(O)CC[C@H](OC(=O)c1ccccc1)[C@](C)(O)[C@H]1CC[C@@]2(O)C3=CC(=O)[C@@H]4C[C@@H](O)[C@H](O)C[C@]4(C)C3CC[C@]12C` (stereo not given in full): “inactive”; for `CCC(=O)OCCC(C)CCC=C(C)C` (stereo not given): “inactive”.
With `Nc1ccn([C@@H]2O[C@H](CO)[C@@H](OP(=O)(O)O)[C@H]2O)c(=O)n1`, the Potency result was “inactive”.
